In all, about 5,500 compounds went through this assay and about 2,000 (36%) were called active. Another 18% or so got no clear call; they are omitted. Rule as the data show it: active = normalized growth mostly below about 0.91 (no sharp cut-off); inconclusive = no clear call, values can overlap the other calls; inactive = mostly above about 0.92. This is one part of the list.
Test: chemical genetic growth profiling, strain panel (AID 1159580);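 also: tested at 20 µM; growth read once vehicle control cultures reached saturation at 30 °C; 1 = growth at the plate median or of vehicle wells; lower values mean less growth of the strain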
Settings: S. cerevisiae deletion strains, growth OD
[1] = locus YAL021C, strain ccr4, stronger effect = lower value
[2] = locus YAL026C, strain drs2, stronger effect = lower value
[3] = locus YAL030W, strain snc1, stronger effect = lower value
[4] = locus YBL061C, strain skt5, stronger effect = lower value
[5] = locus YBR009C, strain hhf1, stronger effect = lower value
[6] = locus YBR023C, strain chs3, stronger effect = lower value
[7] = locus YBR171W, strain sec66, stronger effect = lower value
[8] = locus YBR231C, strain swc5, stronger effect = lower value
[9] = locus YBR279W, strain paf1, stronger effect = lower value
[10] = locus YCL011C, strain gbp2, stronger effect = lower value
[11] = locus YCL016C, strain dcc1, stronger effect = lower value
[12] = locus YCL061C, strain MRC1, stronger effect = lower value
[13] = locus YCL069W, strain vba3, stronger effect = lower value
[14] = locus YCR088W, strain abp1, stronger effect = lower value
[15] = locus YDL005C, strain med2, stronger effect = lower value
[16] = locus YDL040C, strain nat1, stronger effect = lower value
[17] = locus YDR001C, strain nth1, stronger effect = lower value
[18] = locus YDR069C, strain doa4, stronger effect = lower value
[19] = locus YDR137W, strain rgp1, stronger effect = lower value
[20] = locus YDR159W, strain sac3, stronger effect = lower value
[21] = locus YDR297W, strain sur2, stronger effect = lower value
[22] = locus YDR334W, strain swr1, stronger effect = lower value
[23] = locus YDR335W, strain msn5, stronger effect = lower value
[24] = locus YDR392W, strain spt3, stronger effect = lower value
[25] = locus YEL003W, strain gim4, stronger effect = lower value
[26] = locus YEL037C, strain rad23, stronger effect = lower value
[27] = locus YEL061C, strain CIN8 (second series), stronger effect = lower value
[28] = locus YER015W, strain faa2, stronger effect = lower value
[29] = locus YER016W, strain bim1, stronger effect = lower value
[30] = locus YER111C, strain swi4, stronger effect = lower value
[31] = locus YER155C, strain BEM2 (second series), stronger effect = lower value
[32] = locus YFR010W, strain ubp6, stronger effect = lower value
[33] = locus YGL167C, strain pmr1, stronger effect = lower value
[34] = locus YGL173C, strain kem1, stronger effect = lower value
[35] = locus YGL227W, strain vid30, stronger effect = lower value
[36] = locus YGL240W, strain doc1, stronger effect = lower value
[37] = locus YGL253W, strain hxk2, stronger effect = lower value
[38] = locus YHR013C, strain ard1, stronger effect = lower value
[39] = locus YHR027C, strain rpn1, stronger effect = lower value
[40] = locus YHR030C, strain SLT2, stronger effect = lower value
[41] = locus YHR079C, strain IRE1, stronger effect = lower value
[42] = locus YHR142W, strain chs7, stronger effect = lower value
[43] = locus YJL092W, strain hpr5, stronger effect = lower value
[44] = locus YJL095W, strain BCK1 (second series), stronger effect = lower value
[45] = locus YJL095W, strain BCK1, stronger effect = lower value
[46] = locus YJL115W, strain asf1, stronger effect = lower value
[47] = locus YJL129C, strain trk1, stronger effect = lower value
[48] = locus YJL154C, strain vps35, stronger effect = lower value
[49] = locus YJL164C, strain tpk1, stronger effect = lower value
[50] = locus YJL166W, strain qcr8, stronger effect = lower value
[51] = locus YJL187C, strain SWE1, stronger effect = lower value
[52] = locus YJR066W, strain TOR1, stronger effect = lower value
[53] = locus YKL160W, strain elf1, stronger effect = lower value
[54] = locus YKR026C, strain gcn3, stronger effect = lower value
[55] = locus YKR091W, strain srl3, stronger effect = lower value
[56] = locus YLL001W, strain dnm1, stronger effect = lower value
[57] = locus YLL026W, stronger effect = lower value
[58] = locus YLL041C, strain sdh2, stronger effect = lower value
[59] = locus YLR027C, strain aat2, stronger effect = lower value
[60] = locus YLR113W, strain HOG1, stronger effect = lower value
[61] = locus YLR221C, strain rsa3, stronger effect = lower value
[62] = locus YLR258W, strain gsy2, stronger effect = lower value
[63] = locus YLR262C, strain YPT6 (second series), stronger effect = lower value
[64] = locus YLR320W, strain mms22, stronger effect = lower value
[65] = locus YLR342W, strain FKS1, stronger effect = lower value
[66] = locus YLR357W, strain rsc2, stronger effect = lower value
[67] = locus YLR370C, strain arc18, stronger effect = lower value
[68] = locus YLR384C, strain iki3, stronger effect = lower value
[69] = locus YML120C, strain ndi1, stronger effect = lower value
[70] = locus YMR058W, strain fet3, stronger effect = lower value
[71] = locus YMR125W, strain sto1, stronger effect = lower value
[72] = locus YMR129W, stronger effect = lower value
[73] = locus YMR205C, strain PFK2, stronger effect = lower value
[74] = locus YMR231W, strain pep5, stronger effect = lower value
[75] = locus YNL071W, strain lat1, stronger effect = lower value
[76] = locus YNL183C, strain NPR1, stronger effect = lower value
[77] = locus YNL209W, strain ssb2, stronger effect = lower value
[78] = locus YNL248C, strain rpa49, stronger effect = lower value
[79] = locus YNL322C, strain KRE1 (second series), stronger effect = lower value
[80] = locus YNR049C, strain mso1, stronger effect = lower value
[81] = locus YOR001W, strain rrp6, stronger effect = lower value
[82] = locus YOR070C, strain gyp1, stronger effect = lower value
[83] = locus YOR080W, strain dia2, stronger effect = lower value
[84] = locus YOR083W, strain WHI5, stronger effect = lower value
[85] = locus YOR106W, strain vam3, stronger effect = lower value
[86] = locus YOR231W, strain MKK1, stronger effect = lower value
[87] = locus YOR265W, strain rbl2, stronger effect = lower value
[88] = locus YOR270C, strain vph1, stronger effect = lower value
[89] = locus YOR290C, strain snf2, stronger effect = lower value
[90] = locus YPL051W, strain arl3, stronger effect = lower value
[91] = locus YPL078C, strain atp4, stronger effect = lower value
[92] = locus YPL106C, strain sse1, stronger effect = lower value
[93] = locus YPL240C, strain hsp82, stronger effect = lower value
[94] = locus YPL256C, strain CLN2, stronger effect = lower value

Measured: normalized growth

NC(=O)C(c1ccccc1)(c1ccccc1)C1CCN(CCc2ccc3c(c2)CCO3)C1 (stereo not given)
inactive: [1] 1.01 | [2] 1.02 | [3] 1.03 | [4] 1.01 | [5] 1.04 | [6] 1.02 | [7] 1.04 | [8] 0.976 | [9] 1.02 | [10] 1.03 | [11] 1.03 | [12] 1.02 | [13] 1.02 | [14] 1.02 | [15] 1.02 | [16] 1.03 | [17] 1.02 | [18] 1.04 | [19] 1.1 | [20] 1.03 | locus YDR195W, strain ref2 1.04 | [21] 1.02 | [22] 1.03 | [23] 1.01 | [24] 0.996 | [25] 1.03 | [26] 1.02 | [27] 1.01 | [28] 1.02 | [29] 1.04 | [30] 1.02 | [31] 1.04 | [32] 1.02 | [33] 1.02 | [34] 1.02 | [35] 1.01 | [36] 1.01 | [37] 1.02 | [38] 1.01 | [39] 1.03 | [40] 1.05 | [41] 1.05 | [42] 1 | [43] 1.01 | [44] 1.03 | [45] 0.986 | [46] 1.02 | [47] 0.999 | [48] 1.03 | [49] 1.04 | [50] 1.03 | [51] 1.02 | [52] 0.997 | [53] 1.02 | [54] 1.02 | [55] 1.02 | [56] 1.03 | [57] 1.02 | [58] 1.03 | [59] 1.03 | [60] 1.01 | [61] 1.02 | [62] 1.04 | [63] 1.08 | [64] 1.01 | [65] 1.02 | [66] 0.966 | [67] 1.01 | [68] 1.03 | [69] 1.01 | [70] 1.02 | [71] 1.01 | [72] 1.02 | [73] 1.03 | [74] 1.02 | [75] 1.01 | [76] 0.997 | [77] 1.02 | [78] 1.03 | [79] 1.04 | [80] 1.02 | [81] 1.03 | [82] 1.03 | [83] 1.01 | [84] 1 | [85] 1.01 | [86] 1.04 | [87] 1.05 | [88] 1.02 | [89] 1.08 | [90] 1.04 | [91] 1.01 | [92] 1.05 | [93] 1.03 | [94] 1.06

Nc1c(S(=O)(=O)O)cc(Nc2ccc(Nc3nc(Cl)nc(Nc4ccc(S(=O)(=O)O)cc4)n3)c(S(=O)(=O)O)c2)c2c1C(=O)c1ccccc1C2=O
inactive: locus YAL013W, strain DEP1, stronger effect = lower value 0.977 | locus YAL040C, strain CLN3, stronger effect = lower value 1.09 | locus YCL061C, strain MRC1 (second series), stronger effect = lower value 1.01 | locus YDR150W, strain NUM1, stronger effect = lower value 1.03 | locus YDR363W, strain ESC2, stronger effect = lower value 1.01 | locus YER002W, strain NOP16, stronger effect = lower value 1.03 | locus YGR078C, strain PAC10, stronger effect = lower value 1.04 | locus YMR307W, strain GAS1, stronger effect = lower value 1.05 | locus YNL128W, strain TEP1, stronger effect = lower value 1.03 | locus YNL175C, strain NOP13, stronger effect = lower value 1.03 | locus YNL197C, strain WHI3, stronger effect = lower value 1.04 | locus YNL224C, strain SQS1, stronger effect = lower value 1.04 | locus YNL322C, strain KRE1, stronger effect = lower value 1.01 | locus YOR083W, strain WHI5 (second series), stronger effect = lower value 1.04 | locus YPL241C, strain CIN2, stronger effect = lower value 1.02

CC(=O)O[C@H]1[C@@H]2[C@@H](OC(=O)Cc3ccccc3)[C@@H](C)C[C@]2(OC(C)=O)C(=O)/C(C)=C/[C@H]2[C@H](CC[C@@]13CO3)C2(C)C
active: [75] 0.914
inactive: [1] 0.975 | [2] 0.985 | [3] 0.986 | [4] 0.984 | [5] 1 | [6] 0.982 | [7] 0.976 | [8] 0.988 | [9] 0.983 | [10] 0.979 | [11] 0.989 | [12] 0.992 | [13] 0.991 | [14] 0.992 | [15] 0.976 | [16] 0.978 | [17] 0.985 | [18] 0.98 | [19] 0.85 | [20] 0.977 | locus YDR195W, strain ref2 1.01 | [21] 0.97 | [22] 0.934 | [23] 0.978 | [24] 0.84 | [25] 0.981 | [26] 0.987 | [27] 0.984 | [28] 0.989 | [29] 0.979 | [30] 0.992 | [31] 0.984 | [32] 0.977 | [33] 0.97 | [34] 0.958 | [35] 0.99 | [36] 0.99 | [37] 0.974 | [38] 0.926 | [39] 0.983 | [40] 0.988 | [41] 0.981 | [42] 0.958 | [43] 0.97 | [44] 0.977 | [45] 0.989 | [46] 0.969 | [47] 0.941 | [48] 0.993 | [49] 0.982 | [50] 0.981 | [51] 0.988 | [52] 0.963 | [53] 0.972 | [54] 0.982 | [55] 0.985 | [56] 0.98 | [57] 0.98 | [58] 0.97 | [59] 0.975 | [60] 0.966 | [61] 0.975 | [62] 0.986 | [63] 0.878 | [64] 0.971 | [65] 0.966 | [66] 1.03 | [67] 0.987 | [68] 0.983 | [69] 0.967 | [70] 0.98 | [71] 1 | [72] 0.989 | [73] 0.984 | [74] 0.993 | [76] 0.909 | [77] 0.989 | [78] 0.98 | [79] 0.981 | [80] 0.978 | [81] 0.955 | [82] 0.985 | [83] 0.974 | [84] 0.972 | [85] 0.951 | [86] 0.961 | [87] 0.983 | [88] 0.815 | [89] 0.929 | [90] 0.958 | [91] 0.978 | [92] 1 | [93] 0.966 | [94] 0.967

— PubChem BioAssay AID1159580 (chemical genetic matrix, 2015)
